From PubChem BioAssay (Tox21)
Inconclusive results are not listed. Calls of active or inactive are those of the source. The call rests on the fitted dose curve.

Assay: qHTS assay to identify small molecule agonists or antagonists of the thyroid stimulating hormone receptor (TSHR) signaling pathway - wild type cell line counter screen (AID 1259384)
Conditions: HEK293 wild type, cAMP HTRF counter-screen, active compounds read high; series mostly up to 92.4 µM; cAMP activity change: at the top concentration
Outline: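 Wild-type Hek293 cells, 800/well, 18 h at 37C, then compound with Ro20-1724 for 30 min RT. cAMP by HTRF (cAMP-d2/anti-cAMP cryptate), 1 h RT, fluorescence read. 15 concentrations, triplicates.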
On the % scale 0 is the no-effect control and ±100 the full control effect.

SMILES	cAMP activity change	outcome
CCCCC(CC)CN1CN(CC(CC)CCCC)CC(C)(N)C1 (stereo not drawn)	-5.17% [at 42.5 µM] (inactive)	–
Cc1cc(=O)oc2cc(O)cc(O)c12	12.8% (inactive)	–
CC(=O)c1ccc(C(C)=O)cc1	2.79% (inactive)	–
NC(=S)NC(N)=S	1.17% (inactive)	–
CC(=O)OCC=C(C)C	1.08% [at 42.5 µM] (inactive)	–
O=C(/C=C/c1ccccc1)OC/C=C/c1ccccc1	-3.57% (inactive)	–
Cc1c2ccccc2c(C)c2c1ccc1ccccc12	–	inactive
CCCCCCCC/C=C\CCCCCCCCN	6.21% [at 42.5 µM] (inactive)	–
CC(C)=CCNc1ncnc2c1ncn2[C@@H]1O[C@H](CO)[C@@H](O)[C@H]1O	3.25% [at 42.5 µM] (inactive)	–
CN(C)CCN1CCN(c2cccc(Cl)c2)C1=O	-7.18% [at 42.5 µM] (inactive)	–
CCCCCCCCCCOC(=O)c1ccccc1C(=O)OCCCCCCCC	-0.381% (inactive)	–
CC(C)OC(=O)C(O)(CC(=O)O)CC(=O)O	3.14% (inactive)	–
O=S(=O)(O)c1ccc(Nc2nc(Nc3ccc(/C=C/c4ccc(Nc5nc(Nc6ccc(S(=O)(=O)O)cc6)nc(N(CCO)CCO)n5)cc4S(=O)(=O)O)c(S(=O)(=O)O)c3)nc(N(CCO)CCO)n2)cc1	0.0314% [at 42.5 µM] (inactive)	–
Cc1cccc(C)c1NC(=O)c1ccc(N)cc1	-4.08% [at 42.5 µM] (inactive)	–
CCOC(=O)NNc1ccc(N(CC)CC(C)O)nn1 (stereo not drawn)	2.69% [at 42.5 µM] (inactive)	–
CC1(C)[C@@H](O)CC[C@]2(C)[C@H]3C(=O)C=C4[C@@H]5C[C@@](C)(C(=O)O)CC[C@]5(C)CC[C@@]4(C)[C@]3(C)CC[C@@H]12	-2.55% (inactive)	–
O=C(O)Cc1ccccc1Nc1c(Cl)cccc1Cl	–	inactive

SMILES	cAMP activity change	outcome
c1ccsc1	-4.2% (inactive)	–
NC(=O)c1cccc([N+](=O)[O-])c1	-2.27% (inactive)	–
CCc1cccc(CC)c1NC(=O)CN(CC(=O)O)CC(=O)O	-1.26% [at 42.5 µM] (inactive)	–
Clc1sc(Cl)c(Cl)c1Cl	9.19% (inactive)	–
OC[C@H]1O[C@H](O[C@H]2O[C@H](CO)[C@@H](O)[C@H](O)[C@H]2O)[C@H](O)[C@@H](O)[C@@H]1O	7.58% (inactive)	–
CC(CO)Oc1ccccc1 (stereo not drawn)	-3.18% (inactive)	–
COc1c(C)c2c(c(O)c1C/C=C(\C)CCC(=O)OCCN1CCOCC1)C(=O)OC2	1% [at 42.5 µM] (inactive)	–
CCCc1ccc(OCC(=O)N2CCN(C(=O)COc3ccc(CCC)cc3OC)CC2)c(OC)c1	-4.18% [at 42.5 µM] (inactive)	–
CN(C)Cc1ccccc1O	-4.17% (inactive)	–
CCCCCCOC(=O)C(C)CC (stereo not drawn)	4.77% (inactive)	–
Cc1c(N)cccc1C(F)(F)F	-0.196% [at 42.5 µM] (inactive)	–
COC(=O)Nc1nc2ccc(C(=O)c3ccccc3)cc2[nH]1	0.218% [at 42.5 µM] (inactive)	–
CCN1C(=O)c2ccccc2C1Nc1ccc(OCCN2CCCCC2)cc1 (stereo not drawn)	-5.44% [at 42.5 µM] (inactive)	–
CCOc1ccc2ccccc2c1C(=O)N[C@@H]1C(=O)N2[C@@H]1SC(C)(C)[C@@H]2C(=O)O	1.36% [at 42.5 µM] (inactive)	–
Nc1ccc(C(=O)O)c(O)c1	-11.6% [at 42.5 µM] (inactive)	–
O[C@@H]([C@H](O)[C@H](O)CBr)[C@H](O)CBr	0.591% (inactive)	–
